Records with an inconclusive call do not appear. Active and inactive are the calls of the source. Unless noted, calls follow the shape of the dose curve; as a rule, active = well fitted curve in the direction sought with a large enough effect in the repeat runs; inconclusive = weak or mixed curves; inactive = no such curve, though single readings can be large; an effect the other way counts as inactive or inconclusive.

Experiment [1] in a line: qHTS assay to identify small molecule agonists of the vitamin D receptor (VDR) signaling pathway - cell viability counter screen (AID 743224). Also: series mostly up to about 63 µM; nearly all actives have a fitted effect of over 50% in size. Summed up:
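Viability is measured in the same wells as the VDR-bla reporter assay: after 16 h compound treatment and 2 h substrate loading, CellTiter-Glo is added and luminescence read 30 min later.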
(In qHTS, concentration-response curves come from the screen itself.)

Experiment [2] can be described thus: qHTS assay to identify small molecule antagonists of the vitamin D receptor (VDR) signaling pathway - cell viability counter screen (AID 743225). Also: nearly all actives have a fitted effect of over 50% in size. A digest of the protocol: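 VDR-UAS-bla HEK 293T cells were plated and incubated 4 h at 37C, then dosed with compound plus 3 nM (final) 1-alpha,25-dihydroxyvitamin D3 for 16 h. After the 2 h beta-lactamase read, viability in the same wells was read as CellTiter-Glo luminescence after 30 min at room temperature.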

A short description of experiment [3]: qHTS assay to identify small molecule agonists of the NFkB signaling pathway (AID 1159509; active = well fitted curve in the direction sought with a large enough effect in the signal ratio in the repeat runs, not every such curve was filed as active; the % refers to the signal ratio; also: series mostly up to about 61 µM). Summed up:
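After overnight attachment, reporter cells received test compounds, DMSO or positive controls and were incubated 5 hr at 37 C. FRET substrate was then added for 1.5 hr at room temperature before dual-emission fluorescence reading.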

Experiment [4] can be described thus: qHTS assay to identify small molecule agonists of the NFkB signaling pathway - cell viability counter screen (AID 1159515; calls by dose curve; also: series mostly up to about 61 µM; nearly all actives have a fitted effect of over 55% in size). A digest of the protocol:
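Multiplexed viability readout: after the 5 hr compound exposure and 1.5 hr FRET substrate step, CellTiter-Glo reagent went into the same NFkB-bla ME-180 wells; ATP luminescence was measured after 30 min at room temperature.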

Experiment [5] in a line: qHTS assay to identify small molecule agonists of the endoplasmic reticulum stress response signaling pathway (AID 1159516; active = well fitted activation curve with a large enough effect in the signal ratio in the repeat runs, not every such curve was filed as active; the % refers to the signal ratio). Summed up: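 Tox21 10K library screened in quantitative HTS format on ESRE-bla HeLa cells, a beta-lactamase reporter under ER stress response element control; 5 hr treatment, FRET read.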
Experiment [6] is described as follows: qHTS assay to identify small molecule antagonists of the retinoid-related orphan receptor gamma (ROR-gamma) signaling pathway - cell viability counter screen (AID 1159520). Also: nearly all actives have a fitted effect of over 50% in size. Summed up: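 Tet-on ROR gamma CHO cells (1,000/well) were plated 4 hr, given compounds in DMSO for 2 hr at 37 C, then induced with 1 uM final doxycycline for 16 hr. Viability was read as ATP by CellTiter-Glo luminescence after 30 min.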

Experiment [7] has as its target Nuclear receptor ROR-gamma (Homo sapiens) (UniProt P51449). In words: qHTS assay to identify small molecule antagonists of the retinoid-related orphan receptor gamma (ROR-gamma) signaling pathway (AID 1159521; also: nearly all actives have a fitted effect of over 50% in size; also: potency is read from the fitted curve at half-maximal effect). A digest of the protocol: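 Tet-on ROR-gamma CHO cells with ROR response element-luciferase reporter; compounds added 2 hr before 1 uM doxycycline induction, then 16 hr at 37 C. Antagonism scored as decreased ONE-Glo luminescence.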

A short description of experiment [8]: qHTS assay to identify small molecule agonists of the AP-1 signaling pathway - cell viability counter screen (AID 1159525; calls by dose curve; also: nearly all actives have a fitted effect of over 55% in size). Summed up: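 ME-180 AP-1-bla, 2500 cells/well, Opti-MEM + 0.5% dialyzed FBS; overnight 37 °C; cpd 15-pt titration, 5 h 37 °C; CellTiter-Glo 30 min RT; luminescence read; normalised to TOAB and DMSO controls.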
A short description of experiment [9]: qHTS assay to identify small molecule agonists of the AP-1 signaling pathway (AID 1159526; calls by dose curve).
The target of experiment [10] is Retinoic acid receptor RXR-alpha (Homo sapiens) (UniProt P19793). In words: qHTS assay to identify small molecule agonists of the RXR signaling pathway (AID 1159527; calls by dose curve; also: nearly all actives have a fitted effect of over 35% in size; also: potency is read from the fitted curve at half-maximal effect). A digest of the protocol:
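GeneBLAzer RXR-alpha-UAS-bla HEK 293T cells in 2% charcoal-stripped FBS medium were exposed to compounds for 16 hr at 37 C in agonist mode. Beta-lactamase reporter read as 460/530 nm FRET ratio after 2 hr substrate loading.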

A short description of experiment [11]: qHTS assay to identify small molecule agonists of the RXR signaling pathway - cell viability counter screen (AID 1159529). Summed up:
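RXR-alpha-UAS-bla HEK 293T cells in medium with 2% charcoal-stripped FBS were pre-incubated 5 hr, then compound-treated 16 hr at 37 C. Viability was read by CellTiter-Glo luminescence in the same wells as the beta-lactamase assay, with tetraoctyl ammonium bromide as positive control.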

Experiment [12] can be described thus: qHTS assay to identify small molecule antagonists of the retinoid acid receptor (RAR) signaling pathway - cell viability counter screen (AID 1159551). Also: nearly all actives have a fitted effect of over 35% in size. Summed up: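 Cytotoxicity counter screen in C3RL4 cells: 6 h compound exposure with 1 uM retinol (final), viability from cellular ATP by luminescence.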
A short description of experiment [13]: qHTS assay to identify small molecule antagonists of the estrogen related receptor (ERR) signaling pathway - cell viability counter screen (AID 1224818). Also: series mostly up to about 46 µM. Summed up: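 Cells carrying the ERR pathway reporter were seeded and incubated for 6 hours before compound addition. After a 17.5-hour exposure at 37 C, live-cell protease activity was measured by CellTiter-Fluor fluorescence following 30 minutes of incubation.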

Experiment [14] in a line: qHTS assay to identify small molecule antagonists of the estrogen related receptor signaling pathway with the pleiotropic PPARgamma coactivator (PGC) cell viability counter screen (AID 1224822; also: series mostly up to about 46 µM). A digest of the protocol: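 Seed PGC/ERR cells (2,000/well); incubate 6 h at 37 C/5% CO2; pin-transfer compounds in DMSO; incubate 17.5 h at 37 C; add CellTiter-Fluor; after 30 min read fluorescence.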

Experiment [15] is described as follows: qHTS assay to identify small molecule agonists of the endoplasmic reticulum stress response signaling pathway - cell viability counter screen (AID 1159517; calls by dose curve). Summed up:
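Luminescence readout: CellTiter-Glo, 30 min RT, same wells as the ESRE-bla reporter read. HeLa ESRE-bla, 1,500 cells/well, o/n 37 C; cpd 5 hr 37 C/5% CO2.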

The nature of experiment [16]: qHTS assay to identify small molecule agonists of the retinoic acid receptor (RAR) signaling pathway (AID 1159553). Summed up:
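Agonist activity was scored in C3RL4 cells bearing a retinoic acid response element luciferase construct. Cells were treated with compounds for 6 hr at 37 C, and luciferase signal was measured as luminescence.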

The nature of experiment [17]: qHTS assay to identify small molecule antagonists of the retinoic acid receptor (RAR) signaling pathway (AID 1159552; also: nearly all actives have a fitted effect of over 50% in size). A digest of the protocol:
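Retinol signaling pathway inhibitors screened in C3RL4 RARE-luciferase reporter cells seeded overnight at 37 C, then compounds added with 1 uM (final) retinol as pathway substrate. After 6 hr at 37 C, luciferase luminescence read after 30 min at room temperature.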

Chain of Retinoic acid receptor RXR-alpha (Homo sapiens) (P19793 whole entry, looked up): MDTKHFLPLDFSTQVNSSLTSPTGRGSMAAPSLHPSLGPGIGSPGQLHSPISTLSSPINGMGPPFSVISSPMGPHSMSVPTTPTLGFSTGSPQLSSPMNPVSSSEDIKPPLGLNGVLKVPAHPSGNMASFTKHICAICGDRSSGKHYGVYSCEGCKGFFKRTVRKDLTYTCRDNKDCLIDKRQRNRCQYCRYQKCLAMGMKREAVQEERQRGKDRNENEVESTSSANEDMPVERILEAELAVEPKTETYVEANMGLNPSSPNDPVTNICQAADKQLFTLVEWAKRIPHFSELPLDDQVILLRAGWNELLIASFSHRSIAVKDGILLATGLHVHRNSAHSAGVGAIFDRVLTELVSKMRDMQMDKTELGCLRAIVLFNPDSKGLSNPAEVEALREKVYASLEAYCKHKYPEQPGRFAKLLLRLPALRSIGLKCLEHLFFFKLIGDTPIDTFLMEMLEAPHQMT

Turning to `C[N+](=O)[O-]`, the Potency entry in experiment [1], in experiment [6], in experiment [7], in [8], in experiment [10] and in experiment [11] was “inactive” in each case. Further, the Potency entry in experiment [12] is “inactive”. Also, the call in experiment [2], in experiment [3], in experiment [4], in experiment [5] and in experiment [9] was inactive.

Take `CC(CCc1ccccc1)NC(C)C(O)c1ccc(O)cc1` (stereo not given): the Potency result in [1], in experiment [6], in [7], in [8], in experiment [10] and in [11] was “inactive” each time. Further, the Potency result in experiment [12] is “inactive”. Further, the result in experiment [2], in [3], in experiment [4], in [5], in experiment [13] and in experiment [14] was inactive.

For `C#C[C@]1(O)C=C[C@H]2[C@@H]3CCC4=CC(=O)CC[C@@H]4[C@H]3CC[C@@]21CC`, the Potency result in experiment [1], in [15], in experiment [6], in [10], in experiment [11] and in experiment [12] was “inactive” in each case. In addition, in experiment [16], the Potency result was “inactive”. Further, the compound was called inactive in experiment [2], in experiment [3], in experiment [4], in [5] and in experiment [9].

On to `CCOC(=O)NC(=S)Nc1ccccc1NC(=S)NC(=O)OCC`, for which the Potency result in experiment [1], in experiment [6], in experiment [7], in experiment [8], in experiment [11] and in [12] was “inactive” each time. In experiment [17], the Potency result was “inactive”. Further, the result in experiment [2], in experiment [3], in experiment [4], in experiment [5] and in [9] was inactive.

Take `ClC(Br)Br`: the Potency result in experiment [1], in experiment [6], in experiment [7], in [8], in [11] and in experiment [12] was “inactive” in each case. Moreover, the Potency entry in [17] and in [16] was “inactive” throughout. Also, the compound was classed as inactive in experiment [2], in experiment [3], in [4], in experiment [5] and in experiment [9].

Regarding `OCCSCSCCO`, the Potency result in experiment [1], in experiment [6], in experiment [7], in [8], in experiment [10] and in experiment [11] was “inactive” throughout. The Potency entry in experiment [12] is “inactive”. Further, the compound was called inactive in [2], in experiment [3], in experiment [4], in experiment [5] and in experiment [9].

For `Nc1n[nH]c(N)n1`, the Potency entry in experiment [1], in experiment [6], in [8], in [12] and in [16] was “inactive” each time. In addition, the outcome in experiment [2], in experiment [3], in [4] and in experiment [5] was inactive. In [7], the Potency was 15.6 µM (active).

For the compound `O=C(O)C(Br)CBr` (stereo not given), the Potency entry in experiment [1], in experiment [6], in experiment [7], in experiment [8], in [11] and in [12] was “inactive” each time. Besides, the outcome in experiment [2], in experiment [3], in [4] and in [5] was inactive. Moreover, the Potency in experiment [10] was 9.94 µM (active).

`Cc1nc(N)nc(N)n1`: the Potency result in experiment [1], in experiment [15], in experiment [6], in experiment [10], in [11] and in experiment [12] was “inactive” throughout. Also, the Potency result in experiment [17] and in [16] was “inactive” each time. Moreover, the result in [2], in experiment [3], in [4], in experiment [5] and in [9] was inactive.

Take `CCCCc1c(C)nc(NCC)[nH]c1=O`: the Potency entry in experiment [1], in experiment [6], in experiment [8], in experiment [10], in experiment [11] and in experiment [12] was “inactive” in each case. The compound was called inactive in experiment [3], in experiment [4], in experiment [5] and in experiment [9].

Turning to `[As]#[In]`, the Potency result in [1], in [6], in experiment [7], in experiment [8], in experiment [11] and in experiment [12] was “inactive” throughout. Moreover, the Potency result in experiment [17] was “inactive”. Besides, the compound was classed as inactive in [2], in experiment [3], in experiment [4], in experiment [5] and in experiment [9].
